In the library only some 18% were active in any assay of this set; here they are far more common.
GCN5L2 inh = GCN5L2 (KAT2A) acetyltransferase inhibition. GCN5L2 HAT assay, ThioGlo1 CoA-SH fluorescence. Potency, µM (doses to about 58.9 µM), without a hit: at the highest dose activity change, negative = inhibition, most hits filed as inhibitors. 390,000 tested, 0.21% active. AID 504327
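Compounds, pin-transferred from DMSO stocks, meet 20nM GCN5L2 for 15 min before the reaction begins with H3(1-25) peptide (75uM) and acetyl-CoA (70uM). Thiol-reactive ThioGlo1 reports CoA release over 20 min at room temperature.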
DT40 TDP1 no CPT = qHTS for Inhibitors of human tyrosyl-DNA phosphodiesterase 1 (TDP1): qHTS in cells in absence of CPT; AID 686978, 2013; DT40 Tdp1-/- hTDP1 cells, no CPT, ATP luminescence, 48 h; Potency, µM (titrated, usually from 46.2 µM), for inactives: at the highest dose activity change, negative = growth inhibition, hits mostly inhibitors; 420,000 tested, 15% active; note: nearly all actives have a fitted effect of over 55% in size
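Seeded 400 DT40-hTDP1 cells/well (vehicle DMSO, no 20 nM CPT); pinned compounds; ≥48 hr at 37 °C; CellTiter-Glo luminescence as viability measure.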
TDP1 inh = blocks human tyrosyl-DNA phosphodiesterase 1; Q9NUW8; recombinant TDP1, AlphaScreen DNA substrate cleavage; Potency, µM (titrated, usually from 130 µM), without a hit: at the top dose activity change, negative = inhibition, actives largely listed as inhibitors; 350,000 tested, 0.28% active; AID 485290; note: nearly all actives have a fitted effect of over 40% in size
Target sequence (Q9NUW8 whole entry, looked up): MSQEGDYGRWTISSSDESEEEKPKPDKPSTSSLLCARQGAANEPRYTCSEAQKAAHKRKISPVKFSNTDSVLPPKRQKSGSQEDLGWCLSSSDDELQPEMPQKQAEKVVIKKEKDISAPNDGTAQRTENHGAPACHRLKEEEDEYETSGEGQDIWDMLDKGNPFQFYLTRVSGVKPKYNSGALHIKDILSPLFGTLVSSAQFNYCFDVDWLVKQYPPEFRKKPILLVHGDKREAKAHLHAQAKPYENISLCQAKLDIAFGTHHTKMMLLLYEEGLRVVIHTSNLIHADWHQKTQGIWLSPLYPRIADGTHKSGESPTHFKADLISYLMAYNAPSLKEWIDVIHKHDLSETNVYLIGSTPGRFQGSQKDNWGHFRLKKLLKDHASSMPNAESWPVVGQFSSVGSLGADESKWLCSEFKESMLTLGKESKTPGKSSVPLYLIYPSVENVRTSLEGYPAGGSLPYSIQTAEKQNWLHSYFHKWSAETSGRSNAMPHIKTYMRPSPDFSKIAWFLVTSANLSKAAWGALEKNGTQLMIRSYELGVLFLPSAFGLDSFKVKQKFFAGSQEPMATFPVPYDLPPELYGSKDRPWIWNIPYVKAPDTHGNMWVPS
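Steps: enzyme plus compound, 15 min RT; add biotin/phosphotyrosine-FITC oligonucleotide (15 nM final), react 5 min; add donor/acceptor beads (10 ug/ml final), 10 min; read AlphaScreen. Tdp1 at 1 nM final.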
VDR inhibitor = blocks the human vitamin D receptor | VDR-SRC2-3 peptide fluorescence polarization, 2 h | P11473 | Potency, µM, without a hit: max response, negative = inhibition, most hits filed as inhibitors | AID 504847 | 400,000 tested, 0.93% active
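VDR–SRC2-3 interaction, FP format. Cmpds 23 nl via pintool, brief spin, 2 h ambient incubation.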
PLK1 PBD inh = PLK1 (human) polo-box domain binding inhibition; Potency, µM, for inactives: max response, negative = inhibition, most hits filed as inhibitors; P53350; 360,000 tested, 2.8% active; Plk1 PBD binding of FITC phosphopeptide, fluorescence polarization; note: series mostly up to about 57 µM; nearly all actives have a fitted effect of over 65% in size
TDP1 cell CPT = growth inhibition of DT40 Tdp1-/-;hTDP1 cells with camptothecin (screen for TDP1 inhibitors); chicken DT40 Tdp1-/-;hTDP1 cells + 20 nM CPT, ATP luminescence, 48 h; Potency, µM (highest dose often 46.2 µM), for the others: at the top dose activity change, negative = growth inhibition, actives largely listed as inhibitors; 420,000 tested, 12% active; note: nearly all actives have a fitted effect of over 55% in size
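Chicken DT40 Tdp1-/- cells complemented with human TDP1, 400 cells/well, exposed to compounds plus 20 nM camptothecin for at least 48 h at 37 C; viability read as ATP content by CellTiter-Glo luminescence.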
* hit, by the source's call; ? = inconclusive; / = no result shown; ! = a repeat was not active; [ ] = dose if it differs, or a comment. Calls come from the whole dose curve; as a rule, active = well fitted curve in the direction sought with a large enough effect; inconclusive = small, poorly fitted or top-dose-only effect, or another doubt; inactive = no such curve, though single readings can be large; an effect the other way counts as inactive or inconclusive. % is set by controls: 0 for no effect and ±100 for the full control effect; potency is the fitted concentration of half-maximal effect.

SMILES	GCN5L2 inh	DT40 TDP1 no CPT	TDP1 inh	VDR inhibitor	PLK1 PBD inh	TDP1 cell CPT
CCc1ccc(/C=N/n2c(COc3ccccc3)n[nH]c2=S)cc1	-12%	-22%	/	1%	?	?
C/C(=N/NC(=O)c1ccco1)c1cccc(NC(=O)c2ccc(C)o2)c1	0%	-7%	5%	-2%	-3%	-12%
O=C(c1csc2c1CCCC2)N1CCN(c2cccc(C(F)(F)F)c2)CC1	-19%	15µM*	-5%	-13%	-1%	?
CN1C(=O)C2(SCC(=O)N2c2ccc(F)cc2)c2ccccc21 (centres undefined)	-7%	/	6%	21%	/	/
Cc1cc(C)cc(-n2cnc3cc(C(=O)NCCc4ccccc4)ccc32)c1	-3%	?	13%	1%	/	?
COCC(=O)Nc1cc(C(=O)N2CCN(c3ccc(Cl)cn3)CC2)c2c(c1)nc(C1CCC1)n2C	/	-11%	/	/	/	-16%[9.04 µM]
O=C(c1ccc(S(=O)(=O)Nc2cccc(C(F)(F)F)c2)cc1)N1CCN(c2ccccc2O)CC1	0%	23µM*	4%	3%	-9%	?
COc1cccc(CN(C)Cc2cc(=O)oc3cc(O)c(Cl)cc23)c1	-20%	?	/	14%	-4%	0%
CCSc1ccc(/C(N)=N/OC(=O)c2cccs2)cn1	-14%	7%	?	16%	1%	?
CCOC(=O)c1nnn(-c2nonc2N)c1CS(=O)(=O)c1ccccc1	1%	-5%	8%	19%	-13%	0%
CC(C)C[C@H](CO)N(Cc1ccccc1)S(=O)(=O)N(Cc1ccccc1)[C@@H](CO)CC(C)C	-18%	12µM*!	0%	-8%	-2%	16µM*
Cc1ccc(-c2nnc(N3CC(C)OC(C)C3)c3ccccc23)cc1 (centres undefined)	-4%	16µM*	7%	4%	-18%	29µM*
CC(C)C(C(=O)Nc1nccs1)c1ccc(Cl)cc1 (centres undefined)	-1%	?	5%	7%	-13%	?
FC(F)C(F)(F)Oc1cccc(Nc2nccn3c(-c4ccc5ccccc5c4)cnc23)c1	/	23µM*	/	/	8%	?
CC(C)CC(C(=O)NCC1CCCO1)N(C(=O)Cn1nnc(-c2ccc(F)cc2)n1)c1cccc(C(F)(F)F)c1 (centres undefined)	-11%	-23%	3%	1%	-7%	?
COc1cc(-c2cc3nc(NCCc4ccncc4)ccn3n2)cc(OC)c1OC	/	18µM*	/	/	2%	18µM*
CCC1=C(OC(=O)N(CC)CC)N2C(=O)OC(=NCCc3c[nH]c4ccccc34)[C@]2(Cc2ccccc2)[C@H]2C1=CC[C@H]1C(=O)NC(=O)[C@H]12	-24%	16µM*	18%	-3%	-5%	?
CCN(CC(O)Cn1c2ccccc2c2ccccc21)S(=O)(=O)c1ccc(C)cc1 (centres undefined)	2%	?	-1%	-6%	-7%	29µM*
CCn1c(=O)n(CC)c2cc(N3CCCC3)c(NC(=O)c3cccc(C)c3)cc21	-7%	16µM*	5%	86%	-12%	21µM*
N#Cc1c(-c2ccccc2)nc(SCC(=O)N2c3ccccc3Sc3ccccc32)[nH]c1=O	?	0%	1%	-11%	19µM*	-6%
Cc1ccc(C2CC(c3ccccc3)=NN2C(=S)Nc2ccccc2)o1 (centres undefined)	-15%	5.8µM*	-8%	-19%	-29%	3.3µM*
C[C@H](NC(=O)C1CCN(S(=O)(=O)c2ccccc2)CC1)C(=O)NCc1ccc(Cl)c(Cl)c1	-18%	-27%	3%	0%	5%	-29%
O=C(Cn1c2ccccc2c(=O)c2ccccc21)N/N=C/c1cc([N+](=O)[O-])ccc1N1CCCCCC1	21%	-2%	-11%	-1%	-1%	0%
COc1ccc(Br)cc1/C=N/NC(=O)CN1CCN(Cc2ccccc2)CC1	2%	-14%	6%	1%	-2%	-8%
COc1cccc(C(=O)Nc2nc3nc(C)c(C)c(=O)n3[nH]2)c1	-8%	-5%	2%	12%	/	-10%
SMILES	GCN5L2 inh	DT40 TDP1 no CPT	TDP1 inh	VDR inhibitor	PLK1 PBD inh	TDP1 cell CPT
Cc1cc(NC(=O)Cc2ccccc2)cc(-c2nc3ccccc3o2)c1O	-2%	/	6%	5%	/	/
CCCCn1c(SCCN2CCCCC2)nc2c1c(=O)n(C)c(=O)n2C	/	-28%	/	/	3%	-30%
C=CCSc1nc2c(c(=O)[nH]c(=O)n2C)n1C(C)C	-3%	-26%	2%	-30%	27µM*	-7%
CN1CCc2c(sc(/N=C/c3c[nH]c4ccccc34)c2C(N)=O)C1	6%	16µM*	?	8%	-9%	-103%
Cc1cc(O)c(C)c2sc(N)nc12	39%	/	7%	6%	/	/
Cc1cccnc1CCNC(=O)c1ccc(OC2CCN(Cc3ccccn3)CC2)cc1	-4%	-17%	5%	-9%	-2%	-8%
CCc1ccc([C@@H]2CC=C(C(=O)O)[C@H](c3ccccc3F)N2S(=O)(=O)c2ccc(C)cc2)cc1	-2%	1%	0%	-8%	-14%	-12%
CCCCNC(=O)CSc1nc2ccc(Nc3nc(N4CCOCC4)nc(N4CCOCC4)n3)cc2s1	4%	9.2µM*	2%	-14%	-19%	18µM*
CCc1nnc(NC(=O)C2CC(=O)N(C3CCCCC3)C2)s1 (centres undefined)	-1%	1%	22µM*	-4%	0%	3%
COc1ccc(N2CCN(c3ncnc4sc(C(=O)NCC5CCCO5)c(C)c34)CC2)cc1 (centres undefined)	-6%	23µM*	/	-8%	-4%	?
CCSc1nnc(NC(=O)C(C(F)(F)F)C(F)(F)F)s1	-7%	?	-1%	-9%	13µM*	?

Compound activity as filed in PubChem BioAssay.
